# According to article PMC5540273 (PLoS ONE, 2017):
# Key:
# Conditions in all cases: concentration: 1 μM, replicates: in singlicate; n = 1
# CAMK1 = tested on: CAMK1
# CAMK2A = tested on: CAMK2A
# CAMK2B = tested on: CAMK2B
# CAMK2D = tested on: CAMK2D
# CAMK2G = tested on: CAMK2G
# CAMK4 = tested on: CAMK4
# CAMKK1 = tested on: CAMKK1
# CAMKK2 = tested on: CAMKK2
# CASK = tested on: CASK
# CDC2L1 = tested on: T1, CDC2L1
# T1 construct: gene CDK11B
# CDC2L2 = tested on: CDC2L2
# CDC2L5 = tested on: T2, CDC2L5
# T2 construct: gene CDK13
# CDK11 = tested on: T3, CDK11
# T3 construct: gene CDK19
# CDK2 = tested on: CDK2
# CDK3 = tested on: CDK3
# CDK4-cyclinD1 = tested on: CDK4-cyclinD1
# CDK4-cyclinD3 = tested on: CDK4-cyclinD3
# CDK4 = tested on: CDK4
# CDK5 = tested on: CDK5
# CDK7 = tested on: CDK7
# 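Also: KINOMEscan kinase panel screen.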
SMILES,%Inh (CAMK1) [%],%Inh (CAMK2A) [%],%Inh (CAMK2B) [%],%Inh (CAMK2D) [%],%Inh (CAMK2G) [%],%Inh (CAMK4) [%],%Inh (CAMKK1) [%],%Inh (CAMKK2) [%],%Inh (CASK) [%],%Inh (CDC2L1) [%],%Inh (CDC2L2) [%],%Inh (CDC2L5) [%],%Inh (CDK11) [%],%Inh (CDK2) [%],%Inh (CDK3) [%],%Inh (CDK4-cyclinD1) [%],%Inh (CDK4-cyclinD3) [%],%Inh (CDK4) [%],%Inh (CDK5) [%],%Inh (CDK7) [%]
Cc1ccc(C(=O)Nc2ccc(Nc3ccnc4cc(-c5nccs5)ccc34)cc2O)cc1.Cl [GW494702],13,0,0,0,14,0,3,6,4,0,0,0,0,94.4,8,39,0,43,0,9
CN1CCN(Cc2cccc(-c3ccc4c(Nc5ccc(Oc6ccccc6)cc5)ccnc4c3)c2)CC1 [GW578342],27,1,0,5,10,0,0,0,1,0,16,0,0,0,2,0,0,34,0,5
Cl.NC(=O)c1cccc(Nc2nccc(Nc3ccc(Oc4c(Cl)cccc4Cl)c(Cl)c3)n2)c1 [GW659009],14,0,0,0,0,0,0,0,50,0,2,0,88,0,0,0,0,1,0,0
Cc1ccc(S(=O)(=O)Nc2ccc(Nc3nccc(Nc4cccc5[nH]ncc45)n3)cc2)cc1 [GSK581271],24,0,0,4,8,0,0,9,45,0,0,0,0,21,17,0,0,15,0,0
CCn1c(-c2nonc2N)nc2c(C#CC(C)(C)O)nc(OC[C@H](N)c3ccccc3)cc21 [GSK943949],0,0,0,0,0,0,0,0,25,0,0,2,0,0,0,0,8,0,9,5
O=C(Nc1cccc(-c2nn3ccccc3c2-c2ccnc(Nc3cccc(F)c3)n2)c1)c1c(F)ccc(F)c1Cl [GSK357952],12,0,0,0,0,13,0,0,4,0,0,0,0,0,1,0,0,53,0,0
CN(c1ccc(NC(=O)Nc2cc(C(F)(F)F)ccc2F)cc1)c1ccnc(Nc2ccc(S(N)(=O)=O)cc2)n1 [GW809893],48,0,4,1,9,0,16,15,35,88,94,83,98.8,99.7,99,14,5,0,97.1,95.3
c1ccc(Oc2ccc(Nc3ccnc4cc(-c5ccc(CNCCN6CCOCC6)o5)ccc34)cc2)nc1 [GW567145],26,0,0,0,1,0,0,0,0,0,5,0,1,0,0,38,0,1,0,8
Cl.Cl.NCC(NCc1ccc(-c2ccnc3[nH]ccc23)s1)c1ccccc1 (centres unmarked) [GSK1321565],10,0,0,13,19,0,0,9,0,0,23,0,2,0,0,5,0,50,0,65
CSc1cccc2c(-c3ccncn3)c(-c3ccc(F)cc3)nn12 [GW514786],0,0,0,0,10,0,0,0,45,0,17,0,8,11,9,13,0,15,0,2
CC(C)c1nc(-c2cccc(NS(=O)(=O)c3c(F)cccc3F)c2F)c(-c2ccnc(Nc3ccc(N4CCOCC4)nc3)n2)s1 [GSK2008607],81,0,0,3,29,65,55,15,0,12,47,84,6,99.4,99.5,65,93.6,96.3,99.1,93.1
C[C@@H](Oc1cc(-n2cnc3cc(-c4ccnc(NCCS(C)(=O)=O)c4)ccc32)sc1C(N)=O)c1ccccc1Cl [GSK907232],15,0,0,5,33,0,21,80,57,0,5,0,20,13,16,0,0,0,0,0
CN1CCN(CCCNc2nccc(-c3c(-c4ccc(F)cc4)nn4cc(C(F)(F)F)ccc34)n2)CC1 [GW621581],5,0,0,0,0,0,0,0,0,0,0,0,0,0,0,0,0,0,0,0
COCCOCCOc1cc2ncc3c4ccc(C#N)cc4[nH]c3c2cc1OC,26,85,57,87,72,0,83,63,8,0,19,0,0,12,15,0,39,0,7,99.7
CCn1c(-c2nonc2N)nc2c(C#CC(C)(C)O)ncc(OCCCCN)c21.O=C(O)C(F)(F)F.O=C(O)C(F)(F)F [GSK507274],31,0,0,4,19,50,0,0,19,0,0,0,0,3,16,0,0,0,0,0
Cn1cc(-c2[nH]c3cc(NC(=O)[C@H](N)C4CCCCC4)cc4c3c2C=NNC4=O)cn1,49,68,15,76,73,0,60,56,6,2,6,0,15,8,0,0,0,0,11,41
Cl.Cl.NCC(NC(=O)c1cc(-c2ccccc2)c(-c2ccnc3[nH]ccc23)s1)c1ccccc1 (centres unmarked) [GSK1321561],4,0,0,5,0,0,15,10,13,0,11,0,8,0,8,0,0,27,0,0
CC(=O)Nc1nc2cnc(Nc3cc(NC(=O)c4cccc(C5(C#N)CC5)c4Cl)ccc3C)nc2s1,35,13,0,0,10,0,14,12,0,43,33,17,23,0,0,0,0,0,0,0
COc1cccc(C2=C(Nc3ccc(Cl)c(C(=O)O)c3)C(=O)NC2=O)c1 [SB-390769],0,0,0,3,1,0,0,0,100,0,0,0,100,9,25,7,100,0,0,0
O=C(Nc1n[nH]c2nc(-c3ccc(O)cc3)ccc12)C1CC1 [SB-710363],0,19,19,5,0,0,8,17,31,0,0,69,0,75,84,83,78,0,0,41

SMILES,%Inh (CAMK1) [%],%Inh (CAMK2A) [%],%Inh (CAMK2B) [%],%Inh (CAMK2D) [%],%Inh (CAMK2G) [%],%Inh (CAMK4) [%],%Inh (CAMKK1) [%],%Inh (CAMKK2) [%],%Inh (CASK) [%],%Inh (CDC2L1) [%],%Inh (CDC2L2) [%],%Inh (CDC2L5) [%],%Inh (CDK11) [%],%Inh (CDK2) [%],%Inh (CDK3) [%],%Inh (CDK4-cyclinD1) [%],%Inh (CDK4-cyclinD3) [%],%Inh (CDK4) [%],%Inh (CDK5) [%],%Inh (CDK7) [%]
COc1cc(Nc2nccc(N3CCC(NC(=O)c4cc5ccccc5s4)C3)n2)cc(OC)c1OC (centres unmarked) [GSK1379760],17,0,1,0,29,0,12,0,12,0,5,0,19,0,11,41,0,14,0,16
COc1cc(Nc2nccc(-c3c(-c4cccc(NC(=O)c5c(F)cccc5F)c4)nn4ncccc34)n2)cc(OC)c1OC [GSK327238],58,0,0,10,19,0,24,18,14,16,15,0,0,0,4,0,97.4,21,0,0
Nc1ncc(-c2ccc3nccc(-c4ccncc4)c3c2)cc1S(=O)(=O)N1CCOCC1 [GSK1627798],27,0,0,0,49,0,57,78,48,0,0,0,40,1,6,0,47,0,0,72
O=C(Nc1cccc(-c2nn3ncccc3c2-c2ccnc(Nc3ccccc3)n2)c1)c1c(F)cccc1F [GSK198271],39,0,0,13,8,0,0,8,3,0,18,0,0,0,8,0,0,0,0,0
O=C(Nc1cccc(Oc2ccc3nc(NC(=O)C4CC4)cn3n2)c1)c1ccccc1C(F)(F)F,7,100,100,1,0,0,1,0,6,0,14,25,1,0,21,24,0,0,0,0
CN(C)Cc1ccc(-c2ccc3c(Nc4ccc(Oc5ccccn5)cc4)ccnc3c2)o1 [GW567148],27,0,0,0,15,0,0,0,0,0,0,0,0,0,0,0,0,25,0,62
CNC(=O)c1ccccc1Nc1nc(Nc2ccc(N3CCOCC3)cc2)ncc1Cl.Cl [GSK1576028],77,25,14,22,49,0,93.2,95,71,16,20,0,0,39,31,47,45,28,29,96.6
Cc1cccc(NC(=O)Nc2ccc(Oc3ncnc4ccn(C)c34)cc2)c1,0,0,0,0,0,0,0,0,0,0,0,0,77,0,2,0,0,0,15,0
O=C(Nc1cccc(-c2nn3ccccc3c2-c2ccnc(Nc3cccc(C(F)(F)F)c3)n2)c1)c1c(F)cccc1F [GSK292658],4,0,0,5,0,0,16,3,0,0,0,99.3,0,0,1,0,0,0,0,6
C[C@@H]1CC[C@@H](C(=O)Nc2ccccc2)CN1c1cc(-c2ccc3c(N)n[nH]c3c2)nc(N)n1 [GSK2286062],28,0,0,17,18,0,0,7,5,7,20,0,0,20,0,0,0,16,0,0
Cl.c1ccc(-c2ccc3c(Nc4ccc5[nH]ccc5c4)ccnc3c2)nc1 [GW440138],0,0,0,7,18,0,3,12,0,0,7,0,4,0,0,27,0,35,0,0
CN(C)S(=O)(=O)c1cc(-c2ccc3nccc(-c4cccc(S(N)(=O)=O)c4)c3c2)cnc1N [GSK1669921],40,1,0,3,8,0,48,47,4,0,3,0,54,0,9,0,0,0,0,58
Cc1ccc(F)c(C(=O)Nc2cccc(-c3nn4ccccc4c3-c3ccnc(Nc4cccc(F)c4)n3)c2)c1F [GSK361061],26,5,0,8,15,11,17,14,19,0,23,0,14,11,17,0,0,3,4,0
CC(=O)N1CCN(c2ccc(Nc3nccc(-c4sc(C(C)C)nc4-c4cccc(NS(=O)(=O)c5cccc(Cl)c5)c4)n3)cn2)CC1 [GSK1660437],34,0,0,0,0,0,0,0,0,0,0,21,0,97.1,98.6,79,4,76,100,59
Cc1cccc(Nc2nc(N[C@H]3CCNC3)ncc2C(N)=O)c1.Cl [GSK2197149],41,0,0,6,18,0,2,17,0,73,74,0,0,0,0,0,1,0,0,52
COc1cccc(C(=O)Nc2cccc(Oc3ccc4nc(NC(=O)C5CC5)cn4n3)c2)c1,16,11,18,15,0,8,6,0,3,0,17,2,8,0,0,1,0,0,0,0
O=c1[nH]cc(-c2ccc(N3CCOCC3)cc2)c2sc(-c3cn[nH]c3)cc12 [GSK2276055],31,2,2,18,25,0,29,22,15,4,12,0,0,0,6,0,21,0,0,2
CCS(=O)(=O)c1ccc(OC)c(Nc2nccc(-c3c(-c4cccc(NC(=O)c5c(F)cccc5F)c4)nn4ncccc34)n2)c1 [GSK326180],9,0,0,15,27,0,0,20,16,0,15,0,11,0,7,0,12,0,0,0
Cl.Cl.NCC(C(=O)Nc1cc(Br)c(-c2ccnc3[nH]ccc23)s1)c1ccccc1 (centres unmarked) [GSK1269851],0,100,100,8,12,0,8,0,25,1,4,0,17,0,5,0,2,15,0,24
Cc1occc1-c1ncc(OC[C@@H](N)Cc2c[nH]c3ccccc23)cc1-c1ccc2[nH]nc(C)c2c1.O=C(O)C(F)(F)F [GSK682037],25,20,27,47,52,0,19,16,11,0,6,0,35,0,2,0,0,0,0,30
